# Laboratory results as given in paper PMC7826789 (International Journal of Molecular Sciences, 2021).
# Experiments:
# Conditions in all cases: Compound Concentration (nM):1000
# EGFR(G719S) = test system: EGFR(G719S)
# [1] = test system: EGFR(L747-E749del, A750P)
# [2] = test system: EGFR(L747-S752del, P753S)
# EGFR(L747-T751del,Sins) = test system: EGFR(L747-T751del,Sins)
# EGFR(L858R) = test system: EGFR(L858R)
# EGFR(L858R,T790M) = test system: EGFR(L858R,T790M)
# EGFR(L861Q) = test system: EGFR(L861Q)
# EGFR(S752-I759del) = test system: EGFR(S752-I759del)
# EGFR(T790M) = test system: EGFR(T790M)
# EGFR = test system: EGFR
# EIF2AK1 = test system: EIF2AK1
# EPHA1 = test system: EPHA1
# EPHA2 = test system: EPHA2
# EPHA3 = test system: EPHA3
# EPHA4 = test system: EPHA4
# EPHA5 = test system: EPHA5
# EPHA6 = test system: EPHA6
# EPHA7 = test system: EPHA7
# EPHA8 = test system: EPHA8
# EPHB1 = test system: EPHB1
# 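Note: KINOMEscan scanMAX binding as percent activity remaining versus control; lower means stronger binding.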
SMILES,Percent Control (EGFR(G719S)) [%],Percent Control [1] [%],Percent Control [2] [%],"Percent Control (EGFR(L747-T751del,Sins)) [%]",Percent Control (EGFR(L858R)) [%],"Percent Control (EGFR(L858R,T790M)) [%]",Percent Control (EGFR(L861Q)) [%],Percent Control (EGFR(S752-I759del)) [%],Percent Control (EGFR(T790M)) [%],Percent Control (EGFR) [%],Percent Control (EIF2AK1) [%],Percent Control (EPHA1) [%],Percent Control (EPHA2) [%],Percent Control (EPHA3) [%],Percent Control (EPHA4) [%],Percent Control (EPHA5) [%],Percent Control (EPHA6) [%],Percent Control (EPHA7) [%],Percent Control (EPHA8) [%],Percent Control (EPHB1) [%]
O=C1Nc2ccc(C(=O)c3ccco3)cc2C1=Cc1cc(Cl)c(O)c(Cl)c1 [GW406108X],58,100,94,91,100,92,57,81,77,100,100,100,75,100,89,100,100,100,100,100
CC1=C(C(=O)Nc2ccc3[nH]ncc3c2)C(c2ccc3ccccc3c2)CC(=O)N1 (stereo not drawn) [GSK270822A],100,100,100,100,100,55,83,100,56,100,87,93,88,85,82,100,90,98,99,99
Cl.O=C(Nc1ccc(Oc2ccc3[nH]c(NC(=O)c4ccccc4)nc3c2)cc1)Nc1cc(C(F)(F)F)ccc1F [GW709042A],57,100,91,82,100,93,60,87,82,100,100,75,69,100,62,90,34,54,16,82
COc1cc2ncnc(Nc3ccc4c(cnn4Cc4ccccc4)c3)c2cc1OC.Cl [GW282449A],1.4,11,3.4,5.2,0.9,78,0,78,7.2,4.4,100,100,100,100,100,100,100,100,100,100
CCS(=O)(=O)c1ccc(OC)c(Nc2ncc(-c3cccc(F)c3)o2)c1 [GW621970X],92,72,75,84,92,100,79,73,100,85,100,65,100,68,96,100,100,100,100,100
COC(=O)Nc1nc2ccc(Oc3ccc(NC(=O)Nc4cc(C(F)(F)F)ccc4F)cc3)cc2s1.Cl [GW693917A],83,86,95,100,78,95,100,100,68,90,100,19,14,9.9,12,52,11,16,0.5,31
CCc1ccc(Oc2nccc(-c3c(-c4ccc(F)cc4)ncn3C3CCNCC3)n2)cc1 [SB-242719],61,48,91,71,49,73,58,85,52,48,100,94,95,95,95,100,90,100,97,100
C/C(Nc1ccc(S(N)(=O)=O)cc1)=C1/C(=O)Nc2ccccc21 [GW335962X],63,93,82,100,100,95,68,100,74,100,100,100,98,100,92,100,85,100,100,100
COc1ccc2c(-c3ccnc(Nc4cccc(OC(F)(F)F)c4)n3)cnn2n1 [GW810372X],73,100,98,100,100,100,75,100,82,100,100,64,91,100,86,100,100,100,100,100
CCS(=O)(=O)c1ccc(OC)c(Nc2ncc(-c3cccc(OC)c3)o2)c1 [GW580509X],98,65,85,100,80,100,81,95,89,83,100,100,100,94,92,100,100,100,100,100
COc1cccc(-n2ncc3c(N/N=C/c4ccncc4)ncnc32)c1 [GW784752X],59,96,81,100,75,96,77,87,100,75,100,87,100,100,98,100,100,100,100,100
Cl.O=C(O[C@H]1CN[C@H](C#Cc2cc3ncnc(Nc4ccc5c(cnn5Cc5ccccc5)c4)c3s2)C1)N1CCOCC1 [GSK200398A],2,66,20,24,9.2,87,0.3,3.1,44,25,100,87,96,94,96,100,95,100,100,100
CC1=C(C(=O)Nc2ccc3[nH]ncc3c2)C(c2ccc(Cl)c(Cl)c2)CC(=O)N1 (stereo not drawn) [GSK299115A],100,100,97,100,100,65,86,89,77,100,100,100,98,86,96,95,100,100,100,74
Cc1cc(O)cc(C)c1/C=C/c1cncc(C(N)=O)c1 [GW435821X],67,68,87,100,80,100,71,78,94,78,100,47,62,63,51,88,100,100,28,82
C[C@@H](Oc1cc(-n2cnc3ccc(OC4CCN(C)CC4)cc32)sc1C(N)=O)c1ccccc1Cl [GSK579289A],59,58,100,100,79,85,64,66,62,75,62,69,100,81,97,100,96,89,81,82
O=C(Nc1n[nH]c2nc(-c3ccc(O)cc3)c(Br)cc12)C1CC1 [SB-725317],100,76,99,100,96,100,100,82,96,100,14,82,100,85,86,100,100,100,100,100
COc1ccc2[nH]c3c4[nH]c5ccc(OC)cc5c4c4c(c3c2c1)C(=O)NC4=O [GW296115X],57,24,49,44,50,35,71,68,45,51,86,93,85,86,86,85,88,86,87,77
CN(C)c1cc2c(Nc3ccc4c(cnn4Cc4ccccc4)c3)ncnc2cn1 [GW282974X],–,–,–,–,–,–,–,–,–,–,100,89,100,98,95,33,87,95,90,90
COc1cc(C=NNc2ncnc3c2cnn3-c2ccccc2)ccc1O [GW513184X],44,46,33,64,96,76,62,64,82,100,100,100,100,100,100,83,100,90,94,99
COc1ccc(COc2ccc(Cc3cnc(N)nc3N)cc2OC)cc1 [GW632580X],61,100,75,99,86,98,61,85,69,92,100,97,100,100,99,93,98,100,90,90
